Screens from PubChem BioAssay.
Only some compounds are listed: those with a hit (about 1.8% of all), similar ones and a draw of the others.
HTR2A ag = agonists of mouse serotonin 5-HT2A receptor (HTR2A); AID 624169; P35363; activation, % at 7.6 µM; CHO-K1 mHTR2A beta-arrestin complementation, luminescence; percent of 30 µM serotonin response; 360,000 tested, 0.66% active;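 active = activation above a run cutoff, the mean activation of all tested compounds plus 3 SD, cut at about 14% in these data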;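 also: 0% = plate median of compound wells and 100% = 30 µM serotonin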
GC-B act = GC-B (human) receptor activation; P20594; HEK293-GC-B cells, CNP EC30, cGMP TR-FRET; 0% at EC30 CNP, 100% saturating CNP; activation, % at 10 µM; 370,000 tested, 0.11% active;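 active = activation at 10 µM reaching about 35% in either raw or pattern-adjusted values, limit read from the data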
MsrA act = bovine methionine sulfoxide reductase A activation. purified bovine MsrA, absorbance read-out. activation, % at 10.6 µM. 360,000 tested, 0.3% active. AID 602163; in the data active = activation above about 7.5%;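 also: 0% = vehicle and 100% = reference activator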
NPR1 activator = GC-A (human) enzyme activation | HEK293 GC-A cells, cGMP TR-FRET, EC30 ANP; 0% at EC30 ANP, 100% saturating ANP | activation, % at 10 µM | 370,000 tested, 0.14% active; in the data active = activation above about 40%
MsrA inhibitor = inhibits bovine methionine sulfoxide reductase A; AID 651718; inhibition, % at 15.5 µM; purified bovine MsrA, absorbance read-out; 360,000 tested, 0.75% active; in the data active = inhibition above about 4.5%;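 also: 0% = vehicle wells with enzyme and 100% = reference inhibitor wells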
OPRM1 ag = counter-screen for mouse HTR2A agonists: human mu opioid receptor agonists. 2,300 tested, 5.3% active. U2OS OPRM1 beta-arrestin PathHunter, luminescence; DMSO 0%, DAMGO 9.3 µM 100%. shares compounds with HTR2A ag. activation, % at 9.3 µM;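 active = mean activation above the mean of DMSO-only wells plus 3 SD, cut at about 0.5% in these data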
m5-HT2A ag conf = mouse HTR2A agonism confirmed | shares compounds with HTR2A ag | AID 624381 | activation, % at 7.6 µM | 2,300 tested, 19% active | CHO-K1 PathHunter beta-arrestin recruitment, luminescence; DMSO 0%, 30 µM serotonin 100%;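 active = mean activation across triplicates above the hit threshold derived in the original primary screen, cut at about 15% in these data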
* = called active by the depositor; nt = no result shown.

SMILES	HTR2A ag	GC-B act	MsrA act	NPR1 activator	MsrA inhibitor	OPRM1 ag	m5-HT2A ag conf
COc1ccccc1C1CC(=O)Nc2c1c(=O)n(C)c(=O)n2C (stereo not given)	14*	4	-2	-1	-1	0	2
CCC1=C(OC(=O)N(CC)CC)N2C(=O)OC(=NCC3CC3)[C@]2(Cc2ccccc2)[C@H]2C1=CC[C@H]1C(=O)N(CC)C(=O)[C@H]12	18*	-6	-7	-5	-1	0.9*	4
CN(C(=O)CSC1=NCCS1)c1ccccc1	15*	-4	-4	0	0	0.9*	0
COc1ccc(CC2(CO)CCN(C(C)COc3ccccc3)CC2)cc1 (stereo not given)	20*	-13	-1	-14	2	0	85*
O=C1C2CCc3ccccc3C2N1c1ccccc1 (stereo not given)	18*	6	-7	-5	0	0	-4
Cc1ccccc1C(=O)c1cccn1CC(=O)NCc1ccccc1Cl	26*	4	-13	-2	0	0	5
O=S(=O)(c1cccc2cccnc12)N1CCOCC1	21*	5	-2	-1	0	-1	-2
COc1cccc(C2=CC(c3cccc(OC)c3OC(F)F)n3nnnc3N2)c1 (stereo not given)	9	5	-1	9	3	nt	nt
CNCCCN1c2ccccc2CCc2ccccc21	31*	-18	0	-28	0	-1	-7
O=C(NCCCN1CCN(c2ccccc2F)CC1)C1CC(=O)N(C2CCCC2)C1 (stereo not given)	17*	-3	0	2	0	-1	39*
COc1ccc(NC(=O)N2CCCC(C(=O)Nc3cccc(C)c3C)C2)cc1 (stereo not given)	16*	-1	-1	4	0	0	-4
Cc1nc2c(cc1NC(=O)C(C)(C)C)nc(C)n2Cc1ccccc1	20*	2	1	1	-1	0	-4
S=c1[nH]nc(-c2ccc(Cl)cc2)n1/N=C/C=C/c1ccco1	2	-6	-1	-6	2	nt	nt
COC(=O)C1=CC[C@@H](NC(=O)OC(C)(C)C)[C@H](O)[C@H]1O[Si](C)(C)C(C)(C)C	nt	-2	nt	3	nt	nt	nt
O=C(O)c1cc(S(=O)(=O)Nc2ccc(OCc3ccccc3)cc2)ccc1Br	1	0	-3	2	0	nt	nt
C[C@H](CO)N1C[C@H](C)[C@@H](CN(C)C(=O)Nc2ccc3c(c2)OCO3)Oc2ccc(NS(=O)(=O)c3ccccc3)cc2C1=O	15*	-4	-11	0	0	-1	-3
O=C(CSc1nnc(COc2ccccc2)n1-c1ccc(Cl)cc1)Nc1ccccc1-c1ccccc1	nt	-16	nt	-13	nt	nt	nt
CC(=O)C1=C(O)C(=O)N(c2cc(C(C)(C)C)on2)C1c1ccc(C(C)C)cc1 (stereo not given)	3	nt	-4	nt	nt	nt	nt
Cc1ccc(-c2ccc(CN3C(C)C(=O)N(Cc4cn(Cc5ccco5)nn4)CCS3(=O)=O)cc2)cc1 (stereo not given)	18*	0	0	2	-1	-1	-4
CCOC(=O)C1=C(C)NC2=C(C(=O)CCC2)C1c1cccnc1 (stereo not given)	0	-1	-3	-1	2	nt	nt
COc1ccc(C(=O)OC2C(OC)OCC(O)C2O)cc1 (stereo not given)	6	-3	-2	0	-1	nt	nt
C(=N\Nc1nc2ccccc2s1)/c1cccs1	-1	-5	-3	15	4	nt	nt
Cc1ccc(NC(=S)NNC(=O)CSc2nc3ccccc3c(=O)n2-c2ccc(Cl)cc2)cc1	nt	-3	nt	-1	nt	nt	nt
O=C(NCCN1CCOCC1)c1cc(-c2ccc(F)cc2)nc2ccccc12	-6	0	-6	-4	0	nt	nt
C/C(CC(=O)Nc1ccc(N(C)C)cc1)=N\NC(=O)c1ccccc1Cl	16*	-5	0	-5	0	0.9*	3
CN(C)C(=O)C[C@H]1CC[C@H]2[C@H](COc3ccc(NC(=O)C4CC4)cc3C(=O)N2C)O1	nt	-2	nt	2	nt	nt	nt
